The full data set covers some 7,900 targets. This sample favours those with a hit. About 0.6% of all pairs of compound and target were hits. Values without a mark were called inactive.

Holding throughout (experiment): log2 fold change, soluble protein after heating vs DMSO (PISA); higher = thermal stabilisation; K562 cells, 10 uM, 30 min; active = over 0.2 and 3.5 SD of the protein, either way, in both replicates (recomputed)
Compound in one test: C#Cc1cccc(Nc2ncnc3cc(OCCOC)c(OCCOC)cc23)c1 [erlotinib]
A digest of the protocol:
(§1)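 Soluble protein was defined as the supernatant after 21,000xg for 90 min. It came from K562 cells at 2×10^6 cells/mL given 10 μM compound for 30 min, heated in aliquots for 3 min across 48°C-58°C, pooled, and extracted in PBS with 0.5% NP-40 at 4°C, and was quantified by TMTpro 16plex LC-MS/MS with equalised channel sums. Thermal stability against control samples, from duplicates, is reported as log2 fold change.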

Compound in test [1]: C/C(=N\NC(=O)C1=CC(=CC=C1)S(=O)(=O)N2CCOCC2)/C3=C(C=CC(=C3)Cl)O
A digest of the protocol:
as §1

Compound in test [2]: C1=CC(=C(C=C1Cl)C2=NC3=NC=CN=C3C(=N2)NC4=CC=NC=C4)F
The procedure, abridged: as §1

Compound in test [3]: C1=CC(=CC=C1C2=NC3=C(N2)C=C(C=C3)C(=O)N)OC4=CC=C(C=C4)Cl
The procedure, abridged: as §1

Compound in test [4]: C1=CC2=C(C=CC(=C2)/C=C\3/C(=O)NC(=NCC4=CC=CS4)S3)N=C1
A digest of the protocol: as §1

Compound in test [5]: C1=CC2=NC=CN=C2C=C1/C=C/3\C(=O)NC(=O)S3
The procedure, abridged: as §1

Compound in test [6]: C1=CC=C(C=C1)C2=NC(=C(N2)C3=CC=NC=C3)C4=CC(=C(C=C4)Cl)O
The procedure, abridged:
as §1

Compound in test [7]: C1=CC=C2C(=C1)C3=NNC4=CC=CC(=C43)C2=O
A digest of the protocol: as §1

Compound in test [8]: C1CCN(C1)C(=O)NC2=CC=CC(=C2)NC3=NC=C(C(=N3)NCCC4=CN=CN4)Br
A digest of the protocol:
as §1

Compound in test [9]: C1CN(CCC1(CC2=CC=C(C=C2)Cl)N)C3=NC=NC4=C3C=CN4
A digest of the protocol: as §1

Chain of UniProt Q9H000 (Q9H000 whole entry, looked up): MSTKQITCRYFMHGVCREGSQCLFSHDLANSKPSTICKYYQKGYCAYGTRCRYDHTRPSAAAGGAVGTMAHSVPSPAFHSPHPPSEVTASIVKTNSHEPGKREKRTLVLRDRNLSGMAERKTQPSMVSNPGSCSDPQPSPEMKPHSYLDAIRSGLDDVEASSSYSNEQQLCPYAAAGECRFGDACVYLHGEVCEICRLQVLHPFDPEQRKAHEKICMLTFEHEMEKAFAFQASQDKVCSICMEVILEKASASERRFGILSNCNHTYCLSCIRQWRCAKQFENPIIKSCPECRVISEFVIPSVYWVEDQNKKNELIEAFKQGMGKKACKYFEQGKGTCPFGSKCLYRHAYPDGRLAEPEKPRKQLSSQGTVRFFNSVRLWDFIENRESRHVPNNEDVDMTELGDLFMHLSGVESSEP
Chain of UniProt Q9BZF1 (Q9BZF1 whole entry, looked up): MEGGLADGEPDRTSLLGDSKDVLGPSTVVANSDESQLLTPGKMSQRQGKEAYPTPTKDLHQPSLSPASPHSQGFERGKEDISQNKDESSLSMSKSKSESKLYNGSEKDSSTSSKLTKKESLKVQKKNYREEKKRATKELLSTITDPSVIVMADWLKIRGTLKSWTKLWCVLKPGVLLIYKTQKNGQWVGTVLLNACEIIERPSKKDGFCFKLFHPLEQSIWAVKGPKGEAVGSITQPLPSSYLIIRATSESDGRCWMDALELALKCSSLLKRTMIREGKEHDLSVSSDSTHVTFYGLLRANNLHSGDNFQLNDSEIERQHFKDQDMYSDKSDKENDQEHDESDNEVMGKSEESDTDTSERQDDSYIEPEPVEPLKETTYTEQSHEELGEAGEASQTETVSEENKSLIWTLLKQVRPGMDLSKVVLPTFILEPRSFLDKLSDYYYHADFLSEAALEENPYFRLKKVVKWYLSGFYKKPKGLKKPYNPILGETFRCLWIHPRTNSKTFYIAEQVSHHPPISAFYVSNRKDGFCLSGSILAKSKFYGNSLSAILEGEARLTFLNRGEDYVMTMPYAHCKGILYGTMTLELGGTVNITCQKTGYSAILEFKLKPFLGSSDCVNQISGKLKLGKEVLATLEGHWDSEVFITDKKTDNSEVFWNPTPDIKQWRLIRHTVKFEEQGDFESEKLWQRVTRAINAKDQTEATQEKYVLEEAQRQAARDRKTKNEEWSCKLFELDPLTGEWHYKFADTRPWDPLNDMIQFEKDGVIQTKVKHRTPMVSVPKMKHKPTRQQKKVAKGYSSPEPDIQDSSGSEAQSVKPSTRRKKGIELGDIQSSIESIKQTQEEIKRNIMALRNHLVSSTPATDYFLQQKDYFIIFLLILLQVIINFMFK
Chain of UniProt Q9H081 (Q9H081 whole entry, looked up): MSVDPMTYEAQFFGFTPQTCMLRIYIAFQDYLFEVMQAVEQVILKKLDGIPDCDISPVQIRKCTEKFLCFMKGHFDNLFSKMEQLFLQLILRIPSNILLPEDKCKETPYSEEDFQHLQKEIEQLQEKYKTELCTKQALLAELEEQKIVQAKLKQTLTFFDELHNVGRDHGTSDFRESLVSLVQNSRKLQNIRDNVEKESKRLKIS
Chain of UniProt Q9Y5B8 (Q9Y5B8 whole entry, looked up): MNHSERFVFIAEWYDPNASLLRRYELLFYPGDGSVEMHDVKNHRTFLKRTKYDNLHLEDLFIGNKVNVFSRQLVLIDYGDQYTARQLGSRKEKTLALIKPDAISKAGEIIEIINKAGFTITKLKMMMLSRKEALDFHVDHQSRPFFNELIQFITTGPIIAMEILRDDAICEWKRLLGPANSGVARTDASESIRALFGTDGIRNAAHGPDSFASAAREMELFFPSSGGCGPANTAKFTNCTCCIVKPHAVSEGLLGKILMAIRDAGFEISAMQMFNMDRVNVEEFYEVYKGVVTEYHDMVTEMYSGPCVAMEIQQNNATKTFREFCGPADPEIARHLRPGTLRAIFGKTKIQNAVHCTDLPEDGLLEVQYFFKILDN
Chain of UniProt Q96T76 (Q96T76 whole entry, looked up): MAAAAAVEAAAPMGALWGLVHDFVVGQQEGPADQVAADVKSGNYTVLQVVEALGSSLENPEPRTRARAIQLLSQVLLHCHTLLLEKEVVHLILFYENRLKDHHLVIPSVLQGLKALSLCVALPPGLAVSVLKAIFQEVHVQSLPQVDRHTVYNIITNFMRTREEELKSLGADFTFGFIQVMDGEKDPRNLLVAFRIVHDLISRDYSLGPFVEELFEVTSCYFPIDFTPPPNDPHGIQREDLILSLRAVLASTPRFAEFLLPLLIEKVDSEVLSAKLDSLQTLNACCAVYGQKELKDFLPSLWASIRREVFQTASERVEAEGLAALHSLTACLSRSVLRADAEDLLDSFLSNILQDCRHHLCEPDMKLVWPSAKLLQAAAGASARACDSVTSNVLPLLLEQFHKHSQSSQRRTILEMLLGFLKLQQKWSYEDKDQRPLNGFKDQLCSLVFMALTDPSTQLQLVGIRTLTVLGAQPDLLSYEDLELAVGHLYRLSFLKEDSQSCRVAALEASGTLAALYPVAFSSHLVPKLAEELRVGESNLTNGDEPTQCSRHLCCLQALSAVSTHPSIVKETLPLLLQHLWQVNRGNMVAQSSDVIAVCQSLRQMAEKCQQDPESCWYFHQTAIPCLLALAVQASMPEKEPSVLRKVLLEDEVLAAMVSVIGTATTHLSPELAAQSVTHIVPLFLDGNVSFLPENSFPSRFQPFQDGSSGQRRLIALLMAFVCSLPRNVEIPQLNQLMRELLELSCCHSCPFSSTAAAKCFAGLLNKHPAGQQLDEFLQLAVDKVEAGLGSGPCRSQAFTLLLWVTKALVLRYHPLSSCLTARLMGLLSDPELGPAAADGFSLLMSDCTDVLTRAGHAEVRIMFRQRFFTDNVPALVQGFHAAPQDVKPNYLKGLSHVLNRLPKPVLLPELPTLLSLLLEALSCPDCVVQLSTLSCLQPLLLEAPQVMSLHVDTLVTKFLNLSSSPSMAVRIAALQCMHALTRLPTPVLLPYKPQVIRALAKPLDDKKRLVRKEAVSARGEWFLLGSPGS
Chain of UniProt Q96DE0 (Q96DE0 whole entry, looked up): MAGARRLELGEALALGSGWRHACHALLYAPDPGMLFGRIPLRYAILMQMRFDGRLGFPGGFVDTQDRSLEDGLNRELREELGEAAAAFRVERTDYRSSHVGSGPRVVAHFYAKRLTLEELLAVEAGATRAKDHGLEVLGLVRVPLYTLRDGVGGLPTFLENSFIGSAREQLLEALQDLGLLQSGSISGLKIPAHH
Chain of UniProt Q12986 (Q12986 whole entry, looked up): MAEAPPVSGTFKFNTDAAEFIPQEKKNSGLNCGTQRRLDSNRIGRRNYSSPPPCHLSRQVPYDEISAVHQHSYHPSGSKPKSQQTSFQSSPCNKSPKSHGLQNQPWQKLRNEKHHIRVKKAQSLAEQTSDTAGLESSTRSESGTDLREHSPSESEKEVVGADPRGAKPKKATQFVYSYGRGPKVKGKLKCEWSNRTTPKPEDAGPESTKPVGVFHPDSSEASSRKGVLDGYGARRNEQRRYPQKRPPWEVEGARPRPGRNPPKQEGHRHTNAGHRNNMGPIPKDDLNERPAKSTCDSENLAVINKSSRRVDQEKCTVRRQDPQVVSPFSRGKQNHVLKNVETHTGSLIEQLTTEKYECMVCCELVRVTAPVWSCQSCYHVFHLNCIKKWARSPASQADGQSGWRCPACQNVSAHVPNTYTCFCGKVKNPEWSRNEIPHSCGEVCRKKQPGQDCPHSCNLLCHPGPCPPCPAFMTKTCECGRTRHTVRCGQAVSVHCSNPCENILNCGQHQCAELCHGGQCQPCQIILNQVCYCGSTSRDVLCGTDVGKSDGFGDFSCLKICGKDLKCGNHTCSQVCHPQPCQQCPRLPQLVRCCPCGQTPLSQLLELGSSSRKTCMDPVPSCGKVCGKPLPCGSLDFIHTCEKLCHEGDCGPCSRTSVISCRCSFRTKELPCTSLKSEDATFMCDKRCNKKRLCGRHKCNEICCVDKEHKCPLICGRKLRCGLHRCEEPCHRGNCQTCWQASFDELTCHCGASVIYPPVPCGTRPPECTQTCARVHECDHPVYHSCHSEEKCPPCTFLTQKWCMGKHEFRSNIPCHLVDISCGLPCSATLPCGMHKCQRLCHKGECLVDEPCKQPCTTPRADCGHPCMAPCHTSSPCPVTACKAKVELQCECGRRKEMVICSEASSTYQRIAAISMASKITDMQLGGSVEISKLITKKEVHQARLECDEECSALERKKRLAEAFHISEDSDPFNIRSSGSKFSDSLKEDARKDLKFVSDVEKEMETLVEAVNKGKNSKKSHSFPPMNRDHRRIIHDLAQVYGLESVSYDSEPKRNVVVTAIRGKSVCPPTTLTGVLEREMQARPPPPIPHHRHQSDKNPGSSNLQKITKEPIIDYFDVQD
Chain of UniProt O14524 (O14524 whole entry, looked up): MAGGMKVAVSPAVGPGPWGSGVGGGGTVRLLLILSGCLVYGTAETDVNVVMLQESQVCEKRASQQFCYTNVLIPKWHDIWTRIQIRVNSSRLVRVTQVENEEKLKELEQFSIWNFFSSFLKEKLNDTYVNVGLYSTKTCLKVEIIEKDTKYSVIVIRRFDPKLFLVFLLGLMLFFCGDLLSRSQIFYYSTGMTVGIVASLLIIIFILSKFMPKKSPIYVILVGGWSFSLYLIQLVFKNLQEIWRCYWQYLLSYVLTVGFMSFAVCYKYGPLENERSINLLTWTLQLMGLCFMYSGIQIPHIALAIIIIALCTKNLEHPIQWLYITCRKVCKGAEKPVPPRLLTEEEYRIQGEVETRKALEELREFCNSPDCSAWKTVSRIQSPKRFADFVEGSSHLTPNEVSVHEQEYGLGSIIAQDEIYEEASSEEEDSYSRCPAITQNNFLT

For NME7 (UniProt Q9Y5B8), the log2 fold change was 0.166 in the test with erlotinib; 0.058 in test [1]; -0.052 in test [2]; -0.247 in [3]; 0.127 in test [4]; -0.023 in test [5]. Further, the log2 fold change in [6] is 0.06; in test [7], 0.006; in [8], -0.039; in [9] it was -0.248.

Regarding OSBPL8 (UniProt Q9BZF1), the log2 fold change was 0.243 with erlotinib; 0.156 in [1]; -0.212 in [2]; 0.021 in test [3]; 0.005 in test [4]; -0.028 in test [5]. In addition, the log2 fold change is 0.077 in test [6], -0.005 in test [7], -0.048 in test [8] and -0.085 in test [9].

For NEMP1 (UniProt O14524), the log2 fold change with erlotinib is -0.003; in [1], -0.011; in test [2], -0.027; in [3], 0.023; in test [4], 0.049; in [5], 0.016. The log2 fold change in test [6] is -0.056; in test [7] it was -0.162; in test [8], 0.068; in test [9] it was 0.048.

Regarding MIS12 (UniProt Q9H081), the log2 fold change in the test with erlotinib is 0.103; in test [1], 0.083; in [2], 0.012; in test [3], 0.002; in test [4] it was 0.107; in test [5], 0.052. The log2 fold change in [6] was -0.063; in [7], -0.018; in test [8] it was -0.16; in test [9], -0.016.

On to NFX1 (UniProt Q12986), for which the log2 fold change in the test with erlotinib was 0.065; in [1], -0.024; in test [2], -0.26; in [3], 0.058; in test [4], 0.042; in [5], -0.069. Besides, the log2 fold change in [6] was -0.039; in test [7], -0.107; in test [8], 0.014; in [9] it was 0.048.

As to MRPS22 (UniProt P82650), the log2 fold change was -0.052 with erlotinib; 0.026 in test [1]; -0.021 in [2]; 0.16 in test [3]; -0.082 in test [4]; 0 in [5]. Further, the log2 fold change is 0.026 in test [6], 0.068 in test [7], -0.028 in test [8] and -0.101 in test [9].

For MMS19 isoform 8 (UniProt Q96T76), the log2 fold change in the test with erlotinib is -0.01; in [1], 0.001; in test [2] it was 0.044; in test [3], -0.025; in [4] it was 0.113; in [5], 0.053. The log2 fold change in [6] is 0.05; in test [7] it was 0.016; in [8], -0.01; in [9], -0.01.

As to MRPL46 (UniProt Q9H2W6), the log2 fold change in the test with erlotinib is -0.025; in test [1] it was -0.008; in test [2], 0; in test [3], 0.011; in test [4] it was -0.054; in test [5], -0.001. Moreover, the log2 fold change in test [6] was 0.046; in test [7] it was 0.164; in [8] it was -0.031; in [9], -0.075.

On to MRPS26 (UniProt Q9BYN8), for which the log2 fold change with erlotinib was -0.081; in [1], 0.004; in test [2] it was 0.004; in test [3] it was 0.157; in test [4], 0.038; in test [5] it was 0.088. In addition, the log2 fold change in [6] was -0.042; in [7], 0.06; in [8] it was -0.19; in test [9] it was 0.024.

In the case of MRPS33 (UniProt Q9Y291), the log2 fold change in the test with erlotinib was 0.023; in test [1], -0.018; in test [2], -0.129; in test [3], 0.021; in test [4] it was 0.019; in test [5] it was 0.032. In addition, the log2 fold change was -0.043 in test [6], 0.018 in [7], 0.026 in [8] and -0.133 in test [9].

MKRN2 (UniProt Q9H000): the log2 fold change is -0.038 with erlotinib; 0.057 in [1]; -0.16 in test [2]; 0.013 in test [3]; -0.058 in [4]; 0.002 in test [5]. Besides, the log2 fold change in test [6] is -0.011; in test [7], -0.052; in [8], -0.085; in [9], 0.061.

Regarding MSH3 (UniProt P20585), the log2 fold change in the test with erlotinib is 0.009; in [1], 0.031; in test [2] it was 0.068; in test [3] it was 0.017; in [4], 0.017; in [5], 0.03. Also, the log2 fold change was 0.004 in [6], -0.039 in test [7], 0.008 in test [8] and -0.045 in [9].

For NUDT16 (UniProt Q96DE0), the log2 fold change in the test with erlotinib is 0.081; in [1], 0; in test [2], 0.111; in test [3], 0.01; in test [4], -0.034; in test [5] it was -0.004. For the same target, the log2 fold change in test [6] was 0.014; in [7], 0.026; in test [8], -0.085; in [9] it was 0.081.

As for NUP205 (UniProt Q92621), the log2 fold change with erlotinib is 0.047; in [1], 0.131; in [2], -0.1; in [3] it was -0.031; in test [4], 0.068; in test [5], 0. Further, the log2 fold change is 0.016 in test [6], -0.146 in test [7], -0.063 in test [8] and -0.017 in test [9].

As to NOP56 (UniProt O00567), the log2 fold change was -0.093 with erlotinib; -0.012 in [1]; -0.676 (active) in test [2]; 0.087 in [3]; -0.232 in test [4]; 0.045 in [5]. Also, the log2 fold change is -0.164 in test [6], -0.109 in test [7], -0.111 in [8] and -0.15 in test [9].

These data come from the supplement of paper PMC10849652.
